Screening results deposited in PubChem by National Center for Advancing Translational Sciences (NCATS).
VDR inhibitor – Inhibitors of the vitamin D receptor (VDR): qHTS; Vitamin D3 receptor (Homo sapiens), P11473; VDR-SRC2-3 peptide fluorescence polarization, 2 h; Potency, µM, inactives show max response, negative = inhibition, hits mostly inhibitors; 400,000 tested, 0.93% active; AID 504847, 2011; further: on the % scale 0 is the no-effect control and ±100 the full control effect
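Signal is fluorescence polarization, reporting how far test compounds block the interaction of VDR with the SRC2-3 coregulator peptide after a 2 h room-temperature incubation.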
Tb PFK inh – qHTS Assay to Find Inhibitors of T. brucei phosphofructokinase; AID 485367, 2010; T. brucei PFK, ADP-Glo luminescence; ATP-dependent 6-phosphofructokinase (Trypanosoma brucei brucei), O15648; 330,000 tested, 0.17% active; Potency, µM (top dose mostly 57.5 µM), for the others: top-dose activity, negative = inhibition, actives largely listed as inhibitors;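 further: 0% = uninhibited 1x PFK enzyme wells and -100% = no-enzyme wells; nearly all actives have a fitted effect of over 60% in size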
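Compounds were pin-transferred as a titration series up to 57 uM into substrate buffer (0.5 mM F6P, 0.1 mM ATP, pH 8.0), then 1.25 nM PFK was added and reactions ran 45 min before ADP-Glo detection.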
Pin1 inhibitor – qHTS Assay to Find Inhibitors of Pin1; Peptidyl-prolyl cis-trans isomerase NIMA-interacting 1 (Homo sapiens), Q13526; Pin1 FP peptide displacement, HiFluor488, 10 min; Potency, µM (top dose mostly 115 µM), without a hit: at the top dose activity, negative = inhibition, most hits filed as inhibitors; 390,000 tested, 0.009% active; AID 504891, 2011; active means well fitted inhibition curve with a large enough effect in the polarisation, with a control signal flat, not every such curve was filed as active; inconclusive means small, poorly fitted or top-dose-only effect, or effect the other way, or a change in a side signal; inactive means no such curve, though single readings can be large or run the other way; the % refers to the polarisation; further: on the % scale 0 is the no-effect control and ±100 the full control effect
Target sequence (Q13526 whole entry, looked up): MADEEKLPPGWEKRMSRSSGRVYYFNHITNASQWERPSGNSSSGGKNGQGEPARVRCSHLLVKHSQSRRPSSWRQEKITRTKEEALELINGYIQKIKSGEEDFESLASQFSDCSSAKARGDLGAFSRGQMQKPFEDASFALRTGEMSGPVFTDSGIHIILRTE
TDP1 block – qHTS Assay for Inhibitors of Tyrosyl-DNA Phosphodiesterase (TDP1). recombinant TDP1, AlphaScreen DNA substrate cleavage. Potency, µM (doses to about 130 µM), without a hit: at the top dose activity change, negative = inhibition, most hits filed as inhibitors. 350,000 tested, 0.28% active. Tyrosyl-DNA phosphodiesterase 1 (Homo sapiens), Q9NUW8. AID 485290, 2010; further: on the % scale 0 is the no-effect control and ±100 the full control effect; nearly all actives have a fitted effect of over 40% in size
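Here, a 5' biotin and 3' phosphotyrosine-FITC DNA oligonucleotide reports Tdp1 activity: intact substrate bridges AlphaScreen beads, while cleavage leaves a 3' phosphate and drops signal. All incubations at room temperature.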
PLK1 PBD block – qHTS for Inhibitors of PLK1-PDB (polo-like kinase 1 - polo-box domain): Primary Screen; Serine/threonine-protein kinase PLK1 (Homo sapiens), P53350; Plk1 PBD binding of FITC phosphopeptide, fluorescence polarization; Potency, µM, without a hit: max response, negative = inhibition, hits mostly inhibitors; AID 720504, 2013; 360,000 tested, 2.8% active; further: series mostly up to about 57 µM; on the % scale 0 is the no-effect control and ±100 the full control effect; nearly all actives have a fitted effect of over 65% in size
S-ASM inh – Inhibitors of Secretory Acid Sphingomyelinase (S-ASM): qHTS; 340,000 tested, 0.006% active; Potency, µM (highest dose often 57.5 µM), for the others: at the top dose activity change, negative = inhibition, actives largely listed as inhibitors; Sphingomyelin phosphodiesterase (Homo sapiens), P17405; placental ASM, HMU-PC fluorogenic substrate, 60 min; AID 504937, 2011
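HMU-PC0 cleavage (9 uM final) by human placental ASM, 60 min at 37 °C following 10 min compound exposure at RT; stopped at pH 10, fluorescence Ex 386/Em 447 nm.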
Starred values were filed as active, the others as inactive; i = inactive; ? = inconclusive; / = no result shown. Compounds with a hit are over-represented: about 3.1% of the library has one in this group of screens. Unless noted, the call rests on the fitted dose curve; in most records, active means well fitted curve in the direction sought with a large enough effect; inconclusive means small, poorly fitted or top-dose-only effect, or another doubt; inactive means no such curve, though single readings can be large; an effect the other way counts as inactive or inconclusive. Potency means the concentration at half of the fitted maximal effect.

SMILES	VDR inhibitor	Tb PFK inh	Pin1 inhibitor	TDP1 block	PLK1 PBD block	S-ASM inh
COc1ccc(NC(=O)c2cc([N+](=O)[O-])ccc2NC(=O)CNCc2ccccn2)c(OC)c1	32µM*	-23%	-3%	8%	?	-1%
Cc1ccc(-c2nnc(N3CCC(C(N)=O)CC3)s2)cc1	/	/	-8%	/	/	/
COC(=O)c1cc(C#N)c(NCc2ccccc2)nc1C	?	-3%	-4%	0%	3.4µM*	-11%
O=C(Nc1cc(N2CCCCC2)ncn1)c1ccc(F)cc1	-17%	-3%	-4%	0%	30µM*	2%
O=S(=O)(NCCNC/C=C/c1ccc(Br)cc1)c1cccc2cnccc12	5%	/	/	10%	/	/
Cc1ccc(NC(=O)CN2C(=O)S/C(=C\c3cc(Cl)c(OCC(=O)O)c(Cl)c3)C2=O)cc1	71µM*	-2%	/	/	24µM*	?
COc1cc(/C=C2/NC(=O)NC2=O)cc(Br)c1OCc1ccc(C(=O)O)cc1	13%	-1%	/	71µM*	-13%	-13%
CCCCCCCCCCCCCCCC(=O)O	13%	/	/	2%	/	/
O=C(Nc1ccc(C(F)(F)F)cc1)C1CCCN(c2cnccn2)C1 (stereo not drawn)	2%	/	-4%	-2%	/	/
COc1cc(/C=C2/C(=N)N3C(=NC2=O)SN=C3S(C)(=O)=O)ccc1OC(=O)c1ccco1	?	0%	55%	-3%	?	?
CCCNC(=O)CN1C(=O)NC(Cc2c[nH]c3ccccc23)C1=O (stereo not drawn)	?	1%	-2%	5%	27µM*	4%
CC(C)=CCCC1(C)C=Cc2c(O)c3c(c(CC=C(C)C)c2O1)OC12C(=CCCC1C(C)(C)O[C@@]2(C/C=C(\C)C(=O)O)C(=O)O)C3=O (stereo partly drawn)	45µM*	/	/	11%	/	/
O=S(=O)(/N=C/c1c(O)ccc2ccccc12)c1ccccc1	-4%	3%	1%	/	15µM*	-2%
CCN(CC)c1ccc(NC(=O)c2cccn2-c2nnc(N3CCCCC3)s2)c(C)c1	?	/	-1%	5%	/	/
O=C(CSc1n[nH]c(=O)[nH]c1=O)N1CCCCCC1	?	-2%	13%	1%	27µM*	1%
COC1=C(Nc2ccc(O)cc2)C(=O)c2ccccc2C1=O	25µM*	0%	0%	7%	-11%	-4%
O=C(/C=C/c1ccccc1)/C=C/c1ccccc1	13µM*	-5%	1%	/	-26%	0%
CCOc1ccccc1NC(=O)Nc1ccc2nc(N3CCN(C)CC3)cc(C)c2c1	14%	/	-3%	5%	/	/
O=C(CSc1nnc(COc2ccccc2)o1)NCCc1ccccc1	?	-1%	1%	-2%	2.7µM*	-1%
CN(C(=O)c1ccc(S(=O)(=O)N2CCCCC2)cc1)C1CCS(=O)(=O)C1 (stereo not drawn)	4%	-4%	0%	/	2%	3%
CS(=O)(=O)Nc1cccc(-c2ccc3ncnc(NCCN4CCOCC4)c3c2)c1	-7%	/	/	/	/	/
O=S(=O)(NC1CC2CCC1C2)c1ccc(Br)cc1 (stereo not drawn)	-23%	2%	3%	/	-9%	-5%
O=C(Nc1ccccc1)Nc1cc(S(=O)(=O)N2CCOCC2)ccc1N1CCCC1	-11%	-7%	-2%	7%	21µM*	-1%
Cc1ccc(CNC(C)(C)CO)cc1	6%	-4%	1%	1%	-15%	10%
O=C1[O][Bi][O]c2ccccc21	2%	/	/	35µM*	/	/
